Laboratory results reported in ChEMBL document CHEMBL4888484, “Replenishing the malaria drug discovery pipeline: Screening and hit evaluation of the MMV Hit Generation Library 1 (HGL1) against asexual blood stage Plasmodium falciparum ,using a nano luciferase reporter read-out” (2022).
In all, about 4,800 compounds went through this assay and about 420 (8.8%) showed an effect of 50% or more. Many of the other results were omitted from the sample, so strong results are more common in it than they were.

System: Plasmodium falciparum
Test: Confirmatory screen in NF54 nanoGlo assay, in single point, at 2uM, 72h
Type: functional, Erythrocyte
Details: timepoint 72 hour

| SMILES | % Inhibition [%] |
| --- | --- |
| CN(C)CCNCc1ccc(Cl)c(Cl)c1 | -11 |
| Cn1ccc(NC(=O)C(=O)N2CC[C@H](c3ccco3)C2)n1 | -1 |
| COC(=O)c1ncn2c1C(=O)N(Cc1ccccc1OC)[C@](C)(C(=O)NC1CCCCC1)C2 | 0 |
| Cc1cc(C)c(NC(=O)OCc2cccc3cccnc23)c(C)c1 | 83 |
| Cc1ccc2c(c1)c1c(n2S(=O)(=O)c2ccc(C(C)(C)C)cc2)CCCN(C)C1 | 76 |
| FC(F)(F)c1cnc(N2CCOC3(CCOCC3)CC2)s1 | -2 |
| COc1cc(NC(=O)c2cc(-c3cccc4ccccc34)[nH]n2)cc(OC)c1OC | 10 |
| CC(C)c1nc(C(=O)Nc2[nH]c(=O)ncc2F)cs1 | 92 |
| CC(C)(CNC(=O)[C@](C)(N)c1ccccc1)C(=O)O | -11 |
| Cc1ccc(S(=O)(=O)N2CC[C@H](CC(=O)NCc3ccccc3)C2)c(C)c1 | -17 |
| O=C(NCCN1CCCC1)c1ccc2c(c1)OCCO2 | -12 |
| COc1cccc(CNCCCn2ccnc2)c1OCc1ccc(F)cc1 | 6 |
| O=S(=O)(Cc1ccccc1)Nc1nnc[nH]1 | -1 |
| C[C@@H](CN)N(C)c1ccnc2cc(Br)cnc12 | 98 |
| Cc1nn(C)cc1-c1nnc(-c2ccccc2)o1 | -17 |
| CC(C)(C)c1nc(CNc2ccc(S(=O)(=O)CCO)cc2)no1 | -9 |
| COC(=O)c1c(NC(=O)[C@H]2CCCN(S(=O)(=O)c3cnn(C)c3C)C2)cnn1C | 4 |
| CC1([C@@](O)(C#CC[N+]2(C)CCCCC2)c2ccccc2)CCCC1 | 50 |
| COc1cc(=O)c(C(=O)N2CCC(C(N)=O)CC2)nn1-c1ccc(F)c(F)c1 | 3 |
| CS(=O)(=O)N1CC[C@H](N(C(=O)NCCc2ccccc2)C2CCOCC2)C1 | -14 |
| CCCc1nc(N2CCCN(C(=O)C3CCCCC3)CC2)c2c(C)nn(-c3ccccc3)c2n1 | 0 |
| COc1cc(C(=O)Nc2scnc2C)cc(OC)c1OC | -1 |
| Cn1c(CCNC(=O)CCc2cccnc2)nc2cc(Cl)ccc21 | -3 |
| CC(C)OC(=O)N1C(=O)c2ccccc2NC1(C(F)(F)F)C(F)(F)F | -22 |
| O=C(Nc1cccc2cccnc12)c1ccccn1 | 80 |

| SMILES | % Inhibition [%] |
| --- | --- |
| CC(C)(C)[C@H]1CCc2c(sc(NC(=O)C3(F)C(F)(F)C(F)(F)C(F)(F)C(F)(F)C3(F)F)c2C#N)C1 | 50 |
| Cc1onc(N)c1S(=O)(=O)Nc1ccncc1 | -7 |
| COc1cc(=O)[nH]cc1Br | -3 |
| Cn1ccnc1[C@@H](NC(=O)c1ccnn1C(F)F)C(C)(C)CO | -2 |
| OC(CC(Nc1ccc(Cl)cc1)c1ccccc1)c1ccccc1 (configuration not stated) | -8 |
| Cc1ccc(CC(=O)N2C[C@H](c3ccccc3)C(c3ccc(Cl)cc3)=N2)cc1 | 6 |
| O=C(Nc1cccc2cccnc12)N1CCOCC1CC(O)c1cccs1 (configuration not stated) | 0 |
| CCN(CC)CCCNC(=O)c1ccc(-c2nc(CS(=O)(=O)c3ccccc3)c(C)o2)cc1 | -10 |
| Cc1ccc(C(=O)N2CC(n3cnnc3C)C2)cc1F | -19 |
| CC[C@@H](CO)NCc1cc(Br)ccc1OC | -11 |
| CC[C@H]1CN2C=NC(N3CCN(C(=O)Nc4cc(F)cc(F)c4)CC3)=CC2=N1 | 35 |
| CN(Cc1nnc[nH]1)C(=O)C1(C)CCC1 | -11 |
| CC(=O)c1cc(-c2cc(O)cc(CC[C@H]3CCCCN3)c2)ccc1O | 78 |
| Cc1ccc2c(c1)ncc1c(-c3ccccc3)nn(-c3ccc(F)cc3)c12 | -5 |
| Cc1cc(N(CCO)C2CC2)nc(C2CC2)n1 | -8 |
| CC(=O)c1cccc(NC(=O)[C@@]23CCC(=O)N2c2ccccc2C(=O)N3C)c1 | 76 |
| COc1ccc(-c2cn(-c3ccc(OC)cc3)c(N)c2C#N)cc1 | -7 |
| COc1cccc(NC(=O)N2CC(O)CC2C2CCCCC2)c1 (configuration not stated) | -3 |
| COCc1nncn1C1CN(C(=O)Cc2cc(OC)cc(OC)c2)C1 | -16 |
| O=S(=O)(c1ccccc1)N1CCC(Nc2ccc(Br)cc2)CC1 | 10 |
| CC(C)(C)NC(=O)N[C@H]1COc2c1ccc(Cl)c2Cl | -3 |
| CCN(CC)[C@H](CNC(=O)C1=NN(C)C(=O)CC1)Cc1ccccc1 | 2 |
| Fc1cccc(Br)c1C1CC(c2cccnc2)Nc2ncnn21 (configuration not stated) | -9 |
| COc1cccc(CNC(=O)CCC(=O)N(c2ccccc2)c2ccccc2)c1 | 7 |
| N#C[C@@H](C(=O)NCc1cccnc1)c1nc(-c2ccccc2)cs1 | -1 |

| SMILES | % Inhibition [%] |
| --- | --- |
| COc1cc(OC)c(OC)cc1CNC(C)C | -2 |
| COc1ccc(CN2CCC(C(=O)NCCCN3CCOCC3)CC2)c(OC)c1 | 4 |
| COc1cccc(Cn2nccc2NC(=O)C2CCOCC2)c1OC | -3 |
| CCC[N+]1(CC#C[C@@](O)(c2ccccc2)C(C)(CC)CC)CCCCC1 | 48 |
| COc1ncccc1CNC(=O)[C@@H]1CCN(c2cc(C)cc(C)c2)C1=O | 3 |
| CC(C)Cn1c(C(F)(F)F)cnc1N | 3 |
| Clc1ccc(COc2ccc(Cl)cc2CNCCCn2ccnc2)c(Cl)c1 | 95 |
| CC(=O)N(Cc1ccccc1OCc1c(Cl)cccc1Cl)c1ccc2oc(-c3ccccc3)nc2c1 | -13 |
| O[C@H]1CNCC[C@@H]1Nc1cc(-c2ccccc2)nc2ccccc12 | 46 |
| CCCOc1cc2nc(C(F)(F)F)cc(-c3cccs3)c2cc1OCCC | -4 |
| CCc1nnc2ccc(S(=O)(=O)Nc3cc(F)cc(F)c3)cn12 | -5 |
| CNC(=O)CNC(=O)c1cccc(Cl)c1 | -1 |
| COc1nc2ncnc(OC)c2nc1C#N | 3 |
| CCNc1nc(C)cc(Nc2ccc(NC(=O)c3cc(C)ccc3C)cc2)n1 | 98 |
| O=C(CN1C=CCC=C1c1nc(-c2ccc(Br)cc2)cs1)c1ccccc1 | 35 |
| COc1ccc(C2=Nc3ccc(S(=O)(=O)N4CCOCC4)cc3S(=O)(=O)N2)cc1 | -10 |
| CS(=O)(=O)N1C[C@@H]2CCCN2c2cc(C(F)(F)F)ccc21 | 4 |
| O=C1CCc2[nH]c(=O)n(C3CCCCC3)c(=O)c21 | 4 |
| CCN1C(=O)C[C@H](C(=O)Nc2cnc3ccccc3c2)[C@H]1c1nccn1CC | 2 |
| Cn1n[n+](CC(=O)Nc2ccccc2Cl)c2ccccc21 | -5 |
| Clc1cccc(N2CCN(Cc3ccc(OC4CCNCC4)cc3)CC2)c1 | 27 |
| Oc1nc(-c2cccc(C(F)(F)F)c2)sc1-c1ccccc1 | 0 |
| COC(=O)c1ccccc1NC(=O)NCCn1nnc2cc(S(=O)(=O)N(C)C)ccc21 | 55 |
| CCOC(=O)c1cc(-c2ccccc2)n(NC(=O)COc2ccc(Cl)cc2)c1C | -11 |
| CC1(C)OCc2cc(CNc3ccc4oc(=O)[nH]c4c3)ccc2O1 | 93 |

| SMILES | % Inhibition [%] |
| --- | --- |
| COc1ccccc1N1CCN(Cc2nc3ccccc3c(=O)n2-c2ccc(F)cc2)CC1 | 6 |
| O=C(c1ccnn1C(F)F)N1N=CC[C@]1(O)C(F)(F)F | -5 |
| O=C(COc1ccc(Cl)cc1)N1CC(n2cnnc2C2CC2)C1 | -7 |
| CC(C)N(C(=O)c1cc(O)nc2ccccc12)C1CC1 | -2 |
| Cc1c(C)n(C[C@@H](O)CNC2CCCC2)c2c(Cl)cccc12 | -1 |
| CCC(C)NCC(O)Cn1c(-c2ccccc2)c(-c2ccccc2)c2cc(C)ccc21 (configuration not stated) | 92 |
| CCNC(=O)NCCOC(=O)c1cccc(C)c1Cl | 1 |
| O=C(O)COc1ccccc1[C@H]1CC(O)=Nc2cccc3c2c1cn3Cc1cccc(F)c1 | 1 |
| CC(C)C(=O)NCC(=O)Nc1ccc(C(F)(F)F)cc1 | -15 |
| Clc1ccc(-c2noc(C3CNC3)n2)cc1 | 21 |
| CC(C)(C)CC(=O)Nc1ccc2c(c1)C(N1CCCCC1)=Nc1ccccc1O2 | -13 |
| Cc1nn(-c2ncc(C(F)(F)F)cc2Cl)c(=O)n1-c1cccc(F)c1 | -4 |
| Cn1cc(-c2noc(Cc3c(F)cccc3Cl)n2)ccc1=O | -1 |
| Cc1cc(C(=O)Nc2cc(C)nn2C)nc(N(C)C)n1 | -1 |
| CCN(CC)c1ncnc(N(C)Cc2ccccc2)c1N | 2 |
| COc1cccc(CNCCN2CCOCC2)c1OCc1ccc(Cl)cc1Cl | 7 |
| Clc1ccccc1COc1ccc(CNC2CCCCC2)cc1 | -2 |
| O=C(c1cc(-c2ccccc2)n[nH]1)N1CCC(N2CCc3sccc3C2)CC1 | 21 |
| Cc1nnc(Cn2ncnc2-c2ccccc2Cl)o1 | -3 |
| c1cc(Cn2cnc3c2CCCC3)cs1 | -15 |
| C[C@H](NC(=O)c1cc(C2CC2)[nH]n1)c1nccs1 | -11 |
| Cc1cc(C)cc(Nc2nc(C)cc(=O)n2CC(=O)Nc2ccc(C)cc2Br)c1 | -8 |
